Experiment [1] can be described thus: rapamycin-like changes in RPL19A-GFP expression – cell-based, S. cerevisiae, multiplex flow cytometry, primary screen (AID 1862; in the data active = percent of DMSO control GFP below about 86%;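 note: lower values mimic rapamycin by blocking the RPL19A rise seen in DMSO cells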). Conditions: S. cerevisiae RPL19A-GFP strain, flow cytometry fluorescence, 3 h; at 10 µM; stronger effect = lower value. (A flow cytometer gives signals particle by particle.)
The nature of experiment [2]: TOR pathway GLN3 branch reporter MEP2-GFP changes – S. cerevisiae, multiplex flow cytometry, primary screen (AID 1867;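 active = GFP response, as percent of the DMSO control, above the screen-wide mean plus 3 SD, about 139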;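 note: median GFP channel fluorescence of barcode-gated MEP2-GFP cells measured by flow cytometry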). Conditions: S. cerevisiae MEP2-GFP strain, 3 h, at 10 µM, stronger effect = higher value, 100% means same as DMSO wells.
A short description of experiment [3]: TOR pathway RTG branch CIT2 reporter changes – S. cerevisiae, GFP fusion, multiplex flow cytometry, primary screen (AID 1870).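 Note: barcoded CIT2-GFP strain pooled with four other GFP strains with rapamycin as positive control; median GFP fluorescence per well over plate mean of DMSO wells so 100% = DMSO.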 Conditions: S. cerevisiae CIT2-GFP expression, 3 h, at 10 µM, stronger effect = higher value.
A short description of experiment [4]: TOR pathway LAP4-GFP level changes – S. cerevisiae, multiplex flow cytometry, primary screen (AID 1873;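 active = GFP signal, as percent of the solvent control, above the screen mean plus 3 SD, about 149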). The conditions noted are these: S. cerevisiae LAP4-GFP expression, 3 h, at 10 µM, stronger effect = higher value.
The nature of experiment [5]: yeast AGP1-GFP level changes, GLN3 branch – cell-based, multiplex flow cytometry, S. cerevisiae, primary screen (AID 1887;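 active = GFP signal above the screen-wide mean plus 3 SD, that is over about 124.5% of the solvent control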;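 note: AGP1-GFP fusion strain of S. cerevisiae within a five-strain barcoded multiplex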). The conditions noted are these: 3 h, at 10 µM, stronger effect = higher value.
Experiment [6] is described as follows: reduced mouse 2C T cell binding to pMHC/ICAM-1 vesicles – MLPCN validation set, flow cytometry, LFA-1/ICAM-1 modulator project, pilot screen (AID 2523;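 active = response below a set limit, under 55% cells CD8-positive and vesicle-bound, and CD8 cells' 90th-percentile brightness under 279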;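 for vesicle binding response: mean PE anti-B7-1 fluorescence of CD8+ cells relative to row control; 100% = QL9-loaded vesicles with DMSO vehicle in the same plate row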). The conditions noted are these: 2C mouse CD8+ T cells, at 7 µM, stronger effect = lower value; double positive events: measured here: CD8+/vesicle+ event percentage.
Experiment [7] concerns the target Integrin beta-1 (Homo sapiens) + Integrin alpha-4 (Homo sapiens) (UniProt P13612+P05556). As to the kind of experiment: alpha4beta1 integrin LIBS antibody binding reduction – U937 cells, HUTS-21 mAb, flow cytometry, validation set, VLA-4 allosteric modulator project, pilot screen (AID 2674;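 active = inhibition above 50%, about 3 SD of the validation set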;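 note: antibody binding induced by the VLA-4 ligand LDV present at three times its Kd; 0% = LDV ligand with antibody and no compound and 100% = antibody without LDV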). The conditions noted are these: HUTS-21 LIBS mAb binding, at 6.7 µM, stronger effect = higher value, binding induced by LDV ligand.

A short description of experiment [8]: calorie-restriction mimetic ROS inhibitors, yeast – validation compound set, pilot screen (AID 2706;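 active = superoxide response below 65% of plate, a cut near 3 SD across the whole screen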;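 note: yeast exposed to compound for one week at 30 degrees C before staining; 100% = mean of all compound wells on the same plate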). The conditions noted are these: S. cerevisiae aging, superoxide DHE fluorescence; at 10 µM, stronger effect = lower value.
Experiment [9] deals with Beta-adrenergic receptor kinase 1 (Homo sapiens) (UniProt P25098). As to the kind of experiment: GRK2 binders displacing RNA aptamer, biochemical, validation, human GRK2, bead flow cytometry (AID 488806;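 active = aptamer binding inhibition above 30%, about 3 SD of noise from non-fluorescent compounds; inactive = inhibition at or below 30%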). The conditions noted are these: bead-bound GRK2, FAM-aptamer displacement, at 10 µM, stronger effect = higher value.
Sequence of Beta-adrenergic receptor kinase 1 (Homo sapiens) (P25098 whole entry, looked up): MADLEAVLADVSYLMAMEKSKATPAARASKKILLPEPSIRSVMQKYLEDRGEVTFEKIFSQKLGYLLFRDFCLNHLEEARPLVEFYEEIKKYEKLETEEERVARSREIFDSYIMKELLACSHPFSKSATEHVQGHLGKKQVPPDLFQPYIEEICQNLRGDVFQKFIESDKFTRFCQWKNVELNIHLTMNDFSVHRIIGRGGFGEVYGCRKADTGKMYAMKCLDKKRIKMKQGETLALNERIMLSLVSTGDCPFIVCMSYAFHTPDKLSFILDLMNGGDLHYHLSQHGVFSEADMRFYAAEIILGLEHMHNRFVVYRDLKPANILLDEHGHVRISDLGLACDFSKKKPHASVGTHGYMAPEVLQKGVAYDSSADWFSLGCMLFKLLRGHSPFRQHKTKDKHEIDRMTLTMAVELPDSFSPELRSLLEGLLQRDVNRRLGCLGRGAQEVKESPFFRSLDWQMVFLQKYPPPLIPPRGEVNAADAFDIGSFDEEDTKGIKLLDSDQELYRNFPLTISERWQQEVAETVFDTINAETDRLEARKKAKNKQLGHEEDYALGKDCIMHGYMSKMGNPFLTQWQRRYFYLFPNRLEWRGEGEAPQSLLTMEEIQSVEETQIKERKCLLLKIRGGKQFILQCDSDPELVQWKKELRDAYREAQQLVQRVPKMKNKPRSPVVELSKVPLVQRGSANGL
In experiment [10] the target is AP-2 complex subunit beta (Homo sapiens) (UniProt P63010). The experiment is described as follows: beta-arrestin/AP2 interaction blockers – biochemical, validation set, GST-AP2 beads, flow cytometry, pilot screen (AID 504541;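 active = inhibition above 54%, about 3 SD of non-fluorescent compounds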;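 note: AP2 carries R879A mutation and is captured from E. coli lysate; bead-bound FITC arrestin peptide fluorescence measuring arrestin peptide binding to AP2; 0% = DMSO wells and 100% = excess unlabeled arrestin peptide control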). Conditions: FITC arrestin peptide, at 10 µM, stronger effect = higher value, AP2 beta2 appendage fragment, R879A mutant.
Sequence of AP-2 complex subunit beta (Homo sapiens) (P63010 whole entry, looked up, the tested form may be a part, one chain of several): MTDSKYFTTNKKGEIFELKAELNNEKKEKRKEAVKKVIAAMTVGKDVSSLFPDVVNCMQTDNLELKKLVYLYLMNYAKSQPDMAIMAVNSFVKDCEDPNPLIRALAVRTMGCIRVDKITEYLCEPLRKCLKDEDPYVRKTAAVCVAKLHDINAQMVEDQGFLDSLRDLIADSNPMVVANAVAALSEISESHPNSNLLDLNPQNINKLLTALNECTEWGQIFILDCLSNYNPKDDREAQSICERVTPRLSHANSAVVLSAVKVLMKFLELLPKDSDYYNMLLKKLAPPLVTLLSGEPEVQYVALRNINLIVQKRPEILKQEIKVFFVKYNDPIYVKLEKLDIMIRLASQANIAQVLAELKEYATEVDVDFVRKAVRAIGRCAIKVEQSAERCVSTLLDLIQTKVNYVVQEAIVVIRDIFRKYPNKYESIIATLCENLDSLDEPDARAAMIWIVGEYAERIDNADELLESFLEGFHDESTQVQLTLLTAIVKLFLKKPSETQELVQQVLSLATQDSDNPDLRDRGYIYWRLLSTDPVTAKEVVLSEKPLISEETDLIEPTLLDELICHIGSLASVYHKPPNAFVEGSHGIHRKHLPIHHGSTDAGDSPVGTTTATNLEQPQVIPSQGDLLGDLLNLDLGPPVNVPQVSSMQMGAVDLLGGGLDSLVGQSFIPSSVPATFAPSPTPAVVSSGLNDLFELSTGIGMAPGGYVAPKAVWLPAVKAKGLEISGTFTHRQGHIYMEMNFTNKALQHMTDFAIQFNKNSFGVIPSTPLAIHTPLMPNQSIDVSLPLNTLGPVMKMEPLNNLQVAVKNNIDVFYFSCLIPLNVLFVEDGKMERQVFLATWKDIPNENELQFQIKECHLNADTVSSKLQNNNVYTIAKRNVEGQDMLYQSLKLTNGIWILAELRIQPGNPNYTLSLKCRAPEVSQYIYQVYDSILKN
A short description of experiment [11]: cytosolic pH regulators acting via V-ATPase – S. cerevisiae, pHLuorin, HTS validation (AID 504600; in the data active = response above about 15%;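 note: plate controls were DMSO for no effect and reference compound for full effect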). The conditions noted are these: V-ATPase proton transport, at 10 µM, stronger effect = higher value.
The test system of experiment [12] is anti-desmoglein-3 scFv antibody binding to human DSG3. As to the kind of experiment: blockers of pathogenic pemphigus antibody–desmoglein-3 binding – biochemical, validation compound set, bead-based, flow cytometry, pilot screen (AID 588368;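 active = binding below the plate cutoff, the plate median minus 3 SD, with a reading above zero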;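 note: signal is the median channel fluorescence of bead-bound GFP antibody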). Conditions: Protein G beads, DSG3-Fc, scFv-GFP binding, at 10 µM, stronger effect = lower value.
A short description of experiment [13]: Nile Red efflux blockade in pump-expressing yeast – validation compound set, multiplex, phenotypic, pilot screen (AID 588506;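 active = efflux inhibition above 0.42, the validation set average plus 4 SD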;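 note: Nile Red retained in cells so higher fluorescence means more efflux inhibition; 0 = negative control wells and 1 = enniatin B 25 µM full block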). The conditions noted are these: S. cerevisiae pump-expressing triplex, Nile Red efflux flow cytometry; at 10 µM; stronger effect = higher value; the pumps come from Candida albicans.
For experiment [14], the target named is ATP-binding cassette sub-family B member 6 (Homo sapiens) (UniProt Q9NP58). As to the kind of experiment: blockers of ABCB6-driven porphyrin uptake – K562-ABCB6 cells, flow cytometry, validation set, pilot screen (AID 588550;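 active = inhibition above the screen-wide mean plus 3 SD, about 51%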;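 note: 0% = DMSO wells and 100% = benzethonium chloride 70 µM positive control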). The conditions noted are these: K562-ABCB6 porphyrin accumulation, 1 h, at 10 µM, stronger effect = higher value.
Sequence of ATP-binding cassette sub-family B member 6 (Homo sapiens) (Q9NP58 whole entry, looked up): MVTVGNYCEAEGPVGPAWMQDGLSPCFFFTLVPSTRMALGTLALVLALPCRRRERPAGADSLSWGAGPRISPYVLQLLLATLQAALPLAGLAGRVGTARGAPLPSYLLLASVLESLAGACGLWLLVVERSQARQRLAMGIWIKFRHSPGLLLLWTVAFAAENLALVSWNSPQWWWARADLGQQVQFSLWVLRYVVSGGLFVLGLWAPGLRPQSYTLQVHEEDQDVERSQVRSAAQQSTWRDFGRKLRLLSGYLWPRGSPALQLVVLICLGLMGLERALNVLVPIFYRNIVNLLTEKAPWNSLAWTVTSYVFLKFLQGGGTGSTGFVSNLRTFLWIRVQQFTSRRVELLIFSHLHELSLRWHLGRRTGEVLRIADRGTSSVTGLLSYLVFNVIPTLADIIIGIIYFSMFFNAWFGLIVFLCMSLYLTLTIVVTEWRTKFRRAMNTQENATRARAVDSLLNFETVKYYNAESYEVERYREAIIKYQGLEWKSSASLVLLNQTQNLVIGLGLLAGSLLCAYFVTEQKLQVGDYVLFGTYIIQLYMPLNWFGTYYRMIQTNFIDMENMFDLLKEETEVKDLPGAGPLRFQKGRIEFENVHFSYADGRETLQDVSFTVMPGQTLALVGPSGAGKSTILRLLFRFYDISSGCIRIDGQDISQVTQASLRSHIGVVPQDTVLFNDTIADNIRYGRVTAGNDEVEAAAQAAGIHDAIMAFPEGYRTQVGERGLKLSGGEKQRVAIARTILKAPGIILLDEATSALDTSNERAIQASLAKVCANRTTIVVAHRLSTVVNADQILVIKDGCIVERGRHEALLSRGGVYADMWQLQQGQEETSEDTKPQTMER
Experiment [15] in a line: AML differentiation inducers, ER-HoxA9 marrow cells – cell-based, GFP/MAC1 double positive, flow cytometry, validation set, primary screen (AID 588685;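 active = differentiation response of at least 50%, scaled between solvent and reference control, from cells with both markers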;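 note: compound exposure lasts four days before antibody staining and flow analysis; 0% = DMSO wells and 100% = 5 µM fulvestrant positive control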). The conditions noted are these: stronger effect = higher value, normalized: vehicle 0, fulvestrant 100.

Records with an inconclusive call do not appear. Activity calls are given as the source filed them.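 Rule for the calls, unless noted: active = percent response above a set limit, the screen-wide mean plus 3 SD (cut at about 130% in these data); inactive = the rest.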

Sequence of Integrin beta-1 (Homo sapiens) + Integrin alpha-4 (Homo sapiens) (P05556 whole entry, looked up): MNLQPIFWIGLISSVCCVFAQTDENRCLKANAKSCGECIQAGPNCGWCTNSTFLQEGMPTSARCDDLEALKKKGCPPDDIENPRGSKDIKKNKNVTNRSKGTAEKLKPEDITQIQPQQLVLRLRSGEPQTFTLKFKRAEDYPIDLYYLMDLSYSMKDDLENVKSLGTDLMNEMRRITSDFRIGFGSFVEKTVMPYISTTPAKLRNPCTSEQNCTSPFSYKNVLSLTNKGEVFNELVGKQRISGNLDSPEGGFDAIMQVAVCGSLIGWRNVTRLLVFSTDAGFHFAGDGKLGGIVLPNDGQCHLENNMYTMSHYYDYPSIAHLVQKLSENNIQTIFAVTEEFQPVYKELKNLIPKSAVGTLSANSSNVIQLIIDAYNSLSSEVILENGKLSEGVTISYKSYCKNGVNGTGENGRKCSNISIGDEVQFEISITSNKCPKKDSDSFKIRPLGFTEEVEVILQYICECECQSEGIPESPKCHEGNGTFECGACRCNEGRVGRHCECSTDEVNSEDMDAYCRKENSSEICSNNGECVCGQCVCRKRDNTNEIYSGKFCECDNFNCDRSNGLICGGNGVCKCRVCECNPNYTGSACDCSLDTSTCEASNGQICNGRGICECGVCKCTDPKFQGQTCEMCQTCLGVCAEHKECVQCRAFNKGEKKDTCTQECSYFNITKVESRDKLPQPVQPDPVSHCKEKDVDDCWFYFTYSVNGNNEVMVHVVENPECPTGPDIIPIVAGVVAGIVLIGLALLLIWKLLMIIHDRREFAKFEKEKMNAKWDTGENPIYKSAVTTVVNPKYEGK
Sequence of Integrin beta-1 (Homo sapiens) + Integrin alpha-4 (Homo sapiens) (P13612 whole entry, looked up): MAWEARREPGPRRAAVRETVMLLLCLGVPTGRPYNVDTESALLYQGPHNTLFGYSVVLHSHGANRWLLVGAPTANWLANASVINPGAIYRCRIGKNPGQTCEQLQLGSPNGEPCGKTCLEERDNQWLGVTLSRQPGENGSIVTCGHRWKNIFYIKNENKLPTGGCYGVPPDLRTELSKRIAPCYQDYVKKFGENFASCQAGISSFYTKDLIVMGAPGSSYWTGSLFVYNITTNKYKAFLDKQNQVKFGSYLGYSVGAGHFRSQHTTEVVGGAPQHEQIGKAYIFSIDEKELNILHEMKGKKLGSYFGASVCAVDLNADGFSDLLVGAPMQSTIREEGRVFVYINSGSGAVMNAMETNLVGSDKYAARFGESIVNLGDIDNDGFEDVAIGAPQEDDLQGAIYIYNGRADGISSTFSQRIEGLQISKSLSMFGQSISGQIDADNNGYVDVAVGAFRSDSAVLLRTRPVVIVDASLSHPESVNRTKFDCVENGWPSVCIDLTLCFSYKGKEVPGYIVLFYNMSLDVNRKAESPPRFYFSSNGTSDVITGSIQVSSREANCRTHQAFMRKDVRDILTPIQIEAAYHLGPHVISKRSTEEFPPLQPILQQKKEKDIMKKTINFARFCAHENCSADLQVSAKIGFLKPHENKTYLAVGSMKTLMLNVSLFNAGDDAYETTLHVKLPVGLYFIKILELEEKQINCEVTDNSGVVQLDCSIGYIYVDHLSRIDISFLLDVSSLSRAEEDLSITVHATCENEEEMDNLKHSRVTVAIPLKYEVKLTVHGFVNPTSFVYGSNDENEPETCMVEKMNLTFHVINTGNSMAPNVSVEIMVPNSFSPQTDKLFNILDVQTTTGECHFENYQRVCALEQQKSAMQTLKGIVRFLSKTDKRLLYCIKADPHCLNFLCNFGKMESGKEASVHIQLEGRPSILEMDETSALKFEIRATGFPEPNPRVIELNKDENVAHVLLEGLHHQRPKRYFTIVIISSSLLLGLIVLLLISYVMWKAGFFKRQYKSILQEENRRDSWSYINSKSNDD

The term inhibition denotes the change of the read-out against control, counted positive when it falls. As for `COc1ccc(-c2cc3cc(OC)c(OC)cc3c(C)n2)cc1`, the percent of DMSO control GFP in experiment [1] was 103% (inactive). In addition, the GFP response vs DMSO in experiment [2] was 105% (inactive); in experiment [4], 90.3% (inactive). Besides, in experiment [3], the percent response of DMSO control is 102% (inactive). Also, the GFP response, % of DMSO in experiment [5] was 90.7% (inactive). The compound also returned a double positive events in experiment [6] of 53.2%. The vesicle binding response in experiment [6] was 149% (inactive). The inhibition in [7] was 5.36% (inactive); in experiment [10] it was 1.41% (inactive); in experiment [14], -2% (inactive). The superoxide response (% of plate) in [8] was 96% (inactive). For the same compound, the aptamer binding inhibition in [9] was 6% (inactive). Besides, in experiment [11], the response is 1.33% (inactive). Moreover, in experiment [12], the binding (% of control) is 106% (inactive). In addition, the efflux inhibition (fraction of control) in [13] was -0.09 (inactive). The differentiation response in experiment [15] is -8.27% (inactive).

On to `O=C(O)/C=C/c1ccc(O)c(O)c1`, for which the percent of DMSO control GFP in experiment [1] was 101% (inactive). Also, the GFP response vs DMSO is 104% (inactive) in [2] and 95.4% (inactive) in experiment [4]. In experiment [3], the percent response of DMSO control was 106% (inactive). Also, the GFP response, % of DMSO in [5] was 99.9% (inactive). This compound showed a double positive events in experiment [6] of 52.4%. Also, the vesicle binding response in experiment [6] is 173% (inactive). Moreover, the inhibition was 23.1% (inactive) in [7], 4.2% (inactive) in [10] and 4% (inactive) in experiment [14]. Also, in experiment [8], the superoxide response (% of plate) is 106% (inactive). Moreover, the aptamer binding inhibition in experiment [9] was 8% (inactive). Also, in experiment [11], the response is -0.83% (inactive). In addition, the binding (% of control) in experiment [12] was 95.4% (inactive). Further, in [13], the efflux inhibition (fraction of control) is 0.18 (inactive). Moreover, in experiment [15], the differentiation response is -0.2% (inactive).

Consider `O=C(O)c1ccccc1O`, for which the percent of DMSO control GFP in experiment [1] was 101% (inactive). In addition, the GFP response vs DMSO is 101% (inactive) in experiment [2] and 97.4% (inactive) in experiment [4]. For the same compound, in experiment [3], the percent response of DMSO control is 96.9% (inactive). In addition, the GFP response, % of DMSO in experiment [5] is 98.8% (inactive). This compound also returned a double positive events in experiment [6] of 59%. Moreover, the vesicle binding response in [6] was 178% (inactive). Also, the inhibition in [7] is 15.6% (inactive); in [10], 0.05% (inactive); in experiment [14], 0% (inactive). The superoxide response (% of plate) in experiment [8] was 100% (inactive). In experiment [9], the aptamer binding inhibition is 3% (inactive). In experiment [11], the response is -0.04% (inactive). For the same compound, the binding (% of control) in [12] is 104% (inactive). Further, the efflux inhibition (fraction of control) in [13] was 0.44 (active). The differentiation response in experiment [15] was -9.89% (inactive).

As to `CC(=O)NCCCCCCNC(C)=O`, the percent of DMSO control GFP in experiment [1] was 106% (inactive). The GFP response vs DMSO in experiment [2] is 92.8% (inactive); in experiment [4], 90.3% (inactive). Further, the percent response of DMSO control in experiment [3] was 110% (inactive). The GFP response, % of DMSO in [5] is 106% (inactive). This compound also came in with a double positive events in experiment [6] of 55.5%. In addition, in experiment [6], the vesicle binding response is 198% (inactive). Also, the inhibition in experiment [7] is 4.42% (inactive); in [10] it was -11.9% (inactive); in experiment [14] it was 5% (inactive). For the same compound, the superoxide response (% of plate) in [8] was 85.1% (inactive). Besides, in experiment [9], the aptamer binding inhibition was -1% (inactive). In experiment [11], the response is 6% (inactive). Further, the binding (% of control) in [12] is 94.1% (inactive). Moreover, the efflux inhibition (fraction of control) in experiment [13] is -0.31 (inactive). The differentiation response in [15] is -22.8% (inactive).

On to `COc1ccc2[nH]cc(C(=O)CCl)c2c1`, for which, in experiment [1], the percent of DMSO control GFP is 103% (inactive). Further, the GFP response vs DMSO in [2] is 98.9% (inactive); in [4], 100% (inactive). Besides, in [3], the percent response of DMSO control is 102% (inactive). Moreover, the GFP response, % of DMSO in [5] is 102% (inactive). This compound gave a double positive events in experiment [6] of 64.8%. In addition, the vesicle binding response in experiment [6] is 172% (inactive). In addition, the inhibition in experiment [7] is -3.04% (inactive); in [10], 24.1% (inactive); in experiment [14], 3% (inactive). For the same compound, the superoxide response (% of plate) in experiment [8] was 101% (inactive). The aptamer binding inhibition in experiment [9] is 4% (inactive). Also, the response in experiment [11] is -6.9% (inactive). In [12], the binding (% of control) is 98.2% (inactive). In [13], the efflux inhibition (fraction of control) was -0.01 (inactive). Also, the differentiation response in [15] is 0% (inactive).
